Positions count from the first letter of the chain named. The full ranking holds about 24,000 sequences; the median of “enrichment r” is about 0.99, and the highest 2% start at about 3.7. What follows is part of a selection rich in the highest values, with near analogues and random picks from the rest.

The labels stand for the following.
T1: UNK ZnF1-3 (human, UniProt Q9C0B0 31-174)
T1 sequence: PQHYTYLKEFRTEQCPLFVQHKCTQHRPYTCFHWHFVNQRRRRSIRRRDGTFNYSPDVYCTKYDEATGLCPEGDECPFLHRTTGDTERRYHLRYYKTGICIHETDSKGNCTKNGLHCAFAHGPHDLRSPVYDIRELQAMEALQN

B1: chr5:145543945:145543946:-_ENSG00000133706_ENST00000545646|hu_hu|hu_hu_hu_mus_True|58_98 (ssRNA)
RNA: GGGAGUUCUACAGUCCGACGAUCCUGAACGGCCAGUGGCGGGAAAUAAUCAAGCCAGUGCUCUGCUUCAGAAAACUUUACUAUCUCGUCAUCAGAGAGCCCAAGGGAUUUCAUAAUGUCCCACUGGUACUUAGAAGAUCCUGCCAACAGAGGAUUGAGCAUCA
B2: chrX:20248820:20248821:+_ENSMUSG00000001924_ENSMUST00000001989|mus_mus|mus_mus_mus_hu_True|78_78 (ssRNA)
RNA: GGGAGUUCUACAGUCCGACGAUCGGCGAAGUCCGUCACCACAAAGUCAGGUUCUGCCAGUGAUGCUACCAAGGAUUUAAAGCUAAUCUUCUUAGGUACUUUGACCUGACUGACGAUGCCUCCACGGAUGUAGUCGGAGAAGUUCAACAGAGGAUUGAGCAUCA
B3: chr1:66480114:66480115:+_ENSMUSG00000015222_ENSMUST00000024639|mus_hu|mus_mus_mus_hu_True|28_28 (ssRNA)
RNA: GGGAGUUCUACAGUCCGACGAUCUGGCCUGUGGCGGAUGUUCUUCAGAGAGCCACAUUUGGAUGUCACAUGGCUUAGGUCUAUUUUCUUGGUAACAAUUUGUACCUGACCCCCCUUAGGCUGGUAUUUGAUGUUGUCUGUUGACAACAGAGGAUUGAGCAUCA
B4: chrX:100668055:100668056:+_ENSG00000126945_ENST00000316594|hu_mus|FALSE|FALSE (ssRNA)
RNA: GGGAGUUCUACAGUCCGACGAUCGAGCUCUACAUAGCUAUGAUCAUAAGCUCCUCCACUUGUCCCUGCGGUAGAAUUCAAGAAGAGCUCCACAUAUCUGUGUUGCAUAUUUGCUUUAUCUUUUGCCAUAGCUGCCACAGCGUCCAACAGAGGAUUGAGCAUCA
B5: chr12:118471567:118471568:-_ENSG00000176871_ENST00000315436|hu_hu|motif|central (ssRNA)
RNA: GGGAGUUCUACAGUCCGACGAUCGCACUUGGCCAACAUCGAAGCAACUCUGACCACAGCAGGAGAGAACUUGAACCAAUGCGGCCACUGCAUCAGAAACACAAGGAUAGGUACUAGGCAGAAGCCAUCGUUCCCAGCGGAGGGCAACAGAGGAUUGAGCAUCA
B6: chr5:128448638:128448639:+_ENSG00000066583_ENST00000173527|hu_mus|hu_hu_hu_mus_False|18_48 (ssRNA)
RNA: GGGAGUUCUACAGUCCGACGAUCGGCACUCGCCUUAAUUAGGUUCUGAAUUUCCUUGAACUUCGGGUGGUCUUUGUCAGCCACCAGCUGAAGCAGAACAGCCUCACUAGUGGUCACUAUGAUCCCGGUGCGGGCAAGACGCUCCAACAGAGGAUUGAGCAUCA
B7: chr16:68260615:68260616:+_ENSG00000072736_ENST00000346183|hu_hu|FALSE|FALSE (ssRNA)
RNA: GGGAGUUCUACAGUCCGACGAUCGAAACAAGAGAGCCUGCUGCAUUCACACUCAAAGCACCCAUCAUAUAAAAGUAUCCUAGUUAAAUAUAAAAAGCAAAGUUCAUUUCCCCAAAGCUCAAACAGCCUAUGCUGCUCCUGUUCCAACAGAGGAUUGAGCAUCA
B8: chr1:157160411:157160412:-_ENSMUSG00000026469_ENSMUST00000027741|mus_mus|FALSE|FALSE (ssRNA)
RNA: GGGAGUUCUACAGUCCGACGAUCGAAUUCAAUCAGAAGAAAGCCACCCCGAUAGAUUCUUAUCAAGGGCCAUACAGUUCUAUCUGUUUCAAGUUUAAAUACAGCUGCAAACACAAGGGUAAUAUUCAGCACAAUGAAUAUUCCCAACAGAGGAUUGAGCAUCA
B9: chr1:157160411:157160412:-_ENSMUSG00000026469_ENSMUST00000027741|mus_mus|motif|central (ssRNA)
RNA: B8 RNA with U80G, A81G
B10: chr15:103023242:103023243:-_ENSMUSG00000009575_ENSMUST00000118152|mus_mus|FALSE|FALSE (ssRNA)
RNA: GGGAGUUCUACAGUCCGACGAUCAACUAGCAGCAUUGAUGAGGGGUUAAGGGAUUGGGGACAGAAACUCACCAAGGUCACUAAGUACUUCCAAACUUGGAAGUAGCUCAGUGAGGGCUAAAAAAACUUCGACUGAAGGUAUCCCAACAGAGGAUUGAGCAUCA
B11: chr5:145543945:145543946:-_ENSG00000133706_ENST00000545646|hu_hu|hu_hu_hu_mus_True|48_48 (ssRNA)
RNA: B1 RNA with C39U, U78C, C84G, G87U, G96C
B12: chr1:26230221:26230222:-_ENSG00000117632_ENST00000374291|hu_mus|FALSE|FALSE (ssRNA)
RNA: GGGAGUUCUACAGUCCGACGAUCCUGGAUUUCCUCCAGGGAAAGGUCCUUCUUCUUUGGGGGGGAAAGGGGGAAAUCGGGGACAGAUUCUUUUGACCGAGGGCUGAGAAUCAGCUCAAAAGCCUGGCCUGAAGCGCGCUUCUCCAACAGAGGAUUGAGCAUCA
B13: chr14:67424093:67424094:-_ENSMUSG00000022048_ENSMUST00000022629|mus_mus|motif|central (ssRNA)
RNA: GGGAGUUCUACAGUCCGACGAUCGGAGACCGAGUGCAGGGGGCCCAAGAGGAAGCCCCAGGAACUGGCUGCCCACAGCAACGGUCACAGGCUCUUUAAAAAAAAAAAAAAUGGAAGAAAGGAAGUCUCAGAAUGUCCUCAGGUCAACAGAGGAUUGAGCAUCA
B14: chr14:67424093:67424094:-_ENSMUSG00000022048_ENSMUST00000022629|mus_mus|FALSE|FALSE (ssRNA)
RNA: B13 RNA with G82U, G83A
B15: chr17:35975164:35975165:-_ENSMUSG00000001525_ENSMUST00000001566|mus_hu|FALSE|FALSE (ssRNA)
RNA: GGGAGUUCUACAGUCCGACGAUCGGAAUGCGCCCCAGAGGCUGGAGCAGCGAGGUGCAAACGCGACGGCAGGAAGGUUCUGAGAGGGAGAAAGGAGAGGGGAGGGCGCGGAGGGAAAGCAGGCUGGGCGGGGCGCGCGUGCGCCAACAGAGGAUUGAGCAUCA
B16: 72187872_72187992_6815_3pUTR_ENSG00000148730_ENST00000373218|human|control|control (ssRNA)
RNA: GGGAGUUCUACAGUCCGACGAUCGAGUGUCCUCUGGGCUCUUCAAGACACCUUCUUUAAGGUUUACCCCUGGAGUAGCAGAGGGUCUCCUCACCCAGGUGGAAAGAGAUGGGCUCCAUCUGCAGAUGAAGGAAAGGCACUGGCCAACAGAGGAUUGAGCAUCA
B17: chr10:70525781:70525782:+_ENSG00000060339_ENST00000535016|hu_hu|motif|central (ssRNA)
RNA: GGGAGUUCUACAGUCCGACGAUCUGAAUGUUCUUUAUUAUCCUCUAAUCUGUAGUCCAAUAGGACACUCAAAGACAUGAUGCGGCAAUCAAACUUGCCACUUUUUGCAGCCCAAUUUGGAUGUACAAUGAUGGCCGGUUCAUCCAACAGAGGAUUGAGCAUCA
B18: chr20:57415074:57415075:+_ENSG00000087460_ENST00000313949|hu_hu|motif|central (ssRNA)
RNA: GGGAGUUCUACAGUCCGACGAUCUCUGCAGAGAGUGGCUCCGAAGCACAUUGGCUGCUGGAGCCGGGAAAGGUACACCCGGUGAGGUGAGAAGCUGGCCCGGAGGUCCCAGCCUCACCUCCUUGUGAGGAGAAAAAGGGAAGCCAACAGAGGAUUGAGCAUCA
B19: chr17:23874276:23874277:-_ENSMUSG00000023909_ENSMUST00000024702|mus_hu|FALSE|FALSE (ssRNA)
RNA: GGGAGUUCUACAGUCCGACGAUCUCUAACCCCACAGGUCACAGAGGGUAAAGAGGUCCCAAGAGGGAAAGGUUUCCUUCCAGCUGACACAGUAAAAUAGGAGCUUGGAGGGAAAAGGCAGGGAAGGAAGUUGGAGCGCCACGGCAACAGAGGAUUGAGCAUCA
B20: chr17:23874276:23874277:-_ENSMUSG00000023909_ENSMUST00000024702|mus_mus|motif|central (ssRNA)
RNA: GGGAGUUCUACAGUCCGACGAUCAGAGACUCUCACAGGUUAAACAGGGUAAAUUGGGAAAAAAAAAAAUGGUUUCCUUCGGAUGACAGCAAAACAAUGCCCAGGAGGGAAGAUGGCAAGGAAAGUGGAAGCUGGGGUUUGAAGCAACAGAGGAUUGAGCAUCA
B21: chr1:220276048:220276049:+_ENSG00000067704_ENST00000302637|hu_hu|hu_hu_hu_mus_True|1_108 (ssRNA)
RNA: GGGAGUUCUACAGUCCGACGAUCGCAAACAGCUUCAUUGGCGGGAAUUGUCCAAGGCUGGGUGGUCCAAACUAAAACGCUAACAGGGGAUGAGGCAUCUGUAAGAGACUCCAACUUCGGAGGAGGUCUCAGGAGGGGAAAUUUCAACAGAGGAUUGAGCAUCA
B22: chrX:7396663:7396664:+_ENSMUSG00000031153_ENSMUST00000132456|mus_mus|motif|central (ssRNA)
RNA: GGGAGUUCUACAGUCCGACGAUCGCAAGGGCAUACAUGGAUGGAUCAGUGGGCAGAGGGACAGAUGGCAGACUGAUGGGCGGACCUGGGAAGUUGAUUGGAGGGUAAAAGAGGUGAACACAAAAGGGCGGUAGAUGACUGGAACAACAGAGGAUUGAGCAUCA
B23: chr18:38611996:38611997:+_ENSMUSG00000024425_ENSMUST00000025293|mus_mus|FALSE|FALSE (ssRNA)
RNA: GGGAGUUCUACAGUCCGACGAUCAAGACCAAAUCCUGAGAUGGCCCCAUACCUUCCCGCAGCUGAGGUGGUCAGGCAAAAAGACAAGAAAAACCCAAUCCAGUUGAAGAGGAAUGCCAUGAAAAAAGUUAACAUAAAAAUCCCCAACAGAGGAUUGAGCAUCA
B24: chr17:23874276:23874277:-_ENSMUSG00000023909_ENSMUST00000024702|mus_mus|FALSE|FALSE (ssRNA)
RNA: B20 RNA with G80U, G81A

In the test the target is T1, UNK ZnF1-3. The test can be described thus: nsRBNS (natural sequence RNA bind-n-seq); RBNS binding buffer (assumed for nsRBNS): 25 mM Tris pH 7.5, 150 mM KCl, 3 mM MgCl2, 0.01% Triton X-100, 500 ug/ml BSA, 20 U/ml SUPERase-In, 4 C; UNK is unkempt and MSI1 is Musashi-1; names of the RNAs are library labels; protein concentration not given here; high values mean tight binding.
B1 gave a binding signal of 1.23 enrichment R.
In the case of B2 it was 0.842 enrichment R.
The molecule B3 gave a binding signal of 0.629 enrichment R.
B4 gave a binding signal of 1 enrichment R.
Then B5, with 1.61 enrichment R; and B6, with 0.517 enrichment R.
Then B7, with 4.02 enrichment R; and B8, with 0.961 enrichment R.
In the case of B9 it was 0.944 enrichment R; in that of B10, 1.71 enrichment R.
Consider B11, for which the binding signal turned out to be 1.07 enrichment R.
In the case of B12 it was 0.676 enrichment R; in that of B13, 4.34 enrichment R.
Then B14, with 3.82 enrichment R; and B15, with 2.69 enrichment R; and B16, with 1.96 enrichment R.
In the case of B17 it was 0.442 enrichment R; in that of B18, 0.876 enrichment R.
Molecule B19 returned a binding signal of 1.43 enrichment R.
In the case of B20 it was 4.06 enrichment R.
Molecule B21 returned a binding signal of 1.61 enrichment R.
Then B22, with 2.58 enrichment R; and B23, with 2.06 enrichment R.
B24 had a binding signal of 4.07 enrichment R.

Values taken from PMC12136788.
